Compounds with a hit are over-represented: about 2.3% of the library has one in this group of screens.
ADAM10 inh – human ADAM10 inhibitors, primary screen, biochemical, QFRET, HTS; Disintegrin and metalloproteinase domain-containing protein 10 (Homo sapiens), O14672; recombinant ADAM10, EDANS/DABCYL FRET peptide cleavage, 3 h; inhibition, % at 7 µM; 370,000 compounds, 0.62% hits;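 active = inhibition above a per-campaign cutoff equal to the mean of compounds falling between control-based bounds plus 3 SD, cut at about 20% in these data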;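 also: 0% = DMSO wells while the 100% control is not disclosed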
Target sequence (O14672 214-748 limits assumed): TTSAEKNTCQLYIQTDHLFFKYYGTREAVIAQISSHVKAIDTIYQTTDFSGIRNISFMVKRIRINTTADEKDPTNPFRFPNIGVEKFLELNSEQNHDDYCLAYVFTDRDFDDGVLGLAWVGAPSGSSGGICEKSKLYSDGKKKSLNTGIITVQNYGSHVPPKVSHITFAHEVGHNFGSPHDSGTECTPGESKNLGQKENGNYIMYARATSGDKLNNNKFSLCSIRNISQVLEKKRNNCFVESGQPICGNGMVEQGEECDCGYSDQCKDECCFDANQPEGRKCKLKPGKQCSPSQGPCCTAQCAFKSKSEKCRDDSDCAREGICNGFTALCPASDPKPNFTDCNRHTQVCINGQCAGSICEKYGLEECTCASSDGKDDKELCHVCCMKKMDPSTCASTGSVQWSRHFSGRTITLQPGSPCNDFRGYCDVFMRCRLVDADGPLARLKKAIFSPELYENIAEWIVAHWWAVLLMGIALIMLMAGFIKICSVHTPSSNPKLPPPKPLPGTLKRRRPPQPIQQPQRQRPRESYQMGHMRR
ADAM17 inh – ADAM17 inhibitors, primary screen, biochemical, QFRET. Disintegrin and metalloproteinase domain-containing protein 17 (Homo sapiens), P78536. recombinant ADAM17, EDANS/DABCYL FRET peptide cleavage. inhibition, % at 6.95 µM. 370,000 compounds, 0.83% hits. AID 720648, 2013;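 active = inhibition above the mean of compounds lying between control limits plus 3 SD, set per campaign, cut at about 8.5% in these data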;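 also: 0% = DMSO-only wells as the low control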
V-ATPase pHluor – regulators of yeast V-ATPase proton pumping, primary screen, pHLuorin cytosolic pH fluorescence; S. cerevisiae; AID 504577, 2011; response, % at 10 µM; 350,000 compounds, 0.37% hits; in the data active = response mostly above about 7.3%, no sharp cut-off; inactive = mostly below about 5.4%; also: actives read high
KLK7 zymogen act – proKLK7 zymogen activators, primary screen, biochemical, fluorescence intensity; purified proKLK7, EDANS-DABCYL substrate fluorescence; 100% is mature enzyme control, 0% vehicle; activation, % at 7 µM; Kallikrein-7 (Homo sapiens), P49862; 370,000 compounds, 0.9% hits; AID 652039, 2013;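 active = activation above the mean of all tested compounds plus 3 SD, computed per campaign excluding outliers beyond control limits, cut at about 13% in these data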
ADAM10 counter – ADAM10 inhibitors, counter-screen for ADAM17 exosite inhibitor project, biochemical, FRET, human ADAM10. recombinant ADAM10, EDANS/DABCYL FRET peptide cleavage, 3 h. 2,900 compounds, 47% hits. shares compounds with ADAM17 inh. inhibition, % at 6.95 µM;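 active = mean inhibition over the triplicate runs exceeds the activity threshold set in the earlier primary screen, cut at about 20% in these data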;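 also: 0% = DMSO wells and 100% = marimastat wells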
ADAM17 confirm – ADAM17 inhibitors, hit retest, confirmation, biochemical, QFRET peptide cleavage. 2,900 compounds, 65% hits. recombinant ADAM17, EDANS/DABCYL QFRET peptide cleavage. inhibition, % at 6.95 µM. shares compounds with ADAM17 inh;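 active = mean inhibition across replicates above the hit cutoff set in the primary screen, cut at about 8.5% in these data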;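 also: 0% = DMSO wells and 100% = marimastat wells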
An asterisk follows results filed as active; i = inactive; / = no result shown.

SMILES	ADAM10 inh	ADAM17 inh	V-ATPase pHluor	KLK7 zymogen act	ADAM10 counter	ADAM17 confirm
COc1cc(C(C(=O)NC2CCCCC2)N(C(=O)Cc2c[nH]c3ccccc23)c2ccccc2C)cc(OC)c1OC (stereo not given)	19.8	9.5*	0.6	0.0	28.4*	16.2*
O=C(c1cc(F)c(F)c(F)c1F)N1CCN(C(=O)C2CCCO2)CC1 (stereo not given)	-4.0	8.7*	4.4	0.0	-8.4	-0.3
COCCSc1nnc(-c2cccnc2)n1Cc1ccccc1	2.1	0.8	/	0.1	/	/
CC(=O)Nc1cc2nc3ccccc3oc-2cc1=O	-10.2	-0.7	/	-0.2	/	/
C[C@H](O)[C@@H]1C(=O)N2CCc3c([nH]c4cccc(-c5ccccc5)c34)[C@@H]2C[C@@H]1N(C)C(=O)OCc1ccccc1	i	-187.1	/	-25.8	/	/
O=C(N1CCc2ccccc2C1)n1cc(C(O)(c2ccccc2)c2ccccc2)nn1	8.9	3.8	/	/	/	/
COC(=O)c1cc2c(c3c4ccccc4n(S(=O)(=O)c4ccccc4)c13)C(=O)N(Cc1ccc(N(C)C)cc1)C2	10.3	3.1	/	-1.9	/	/
CC(=C\C=O)/C(C)=C/CC[C@@H]1O[C@@H]2C[C@@H]3O[C@](C)(C[C@H]4C[C@H](O)[C@@H]5O[C@@H]6C[C@H](O)[C@@H](C)O[C@@]6(C)CC[C@H]5O4)[C@@H](O)CC[C@@]3(C)O[C@H]2[C@@H](O)[C@@H]1C	-6.6	-8.3	/	/	/	/
CCCC[C@H]1C2CC(OC(=O)Nc3cccc(Cl)c3)C(C2)[C@H]2CCCCN21 (stereo not given in full)	-3.2	-3.0	/	0.6	/	/
COc1cccc(CN(Cc2ccco2)S(=O)(=O)c2ccc(S(=O)(=O)NCc3ccccc3)cc2)c1OC	39.0*	14.0*	-3.2	0.8	43.1*	23.7*
COc1ccccc1NC(=O)Cn1nnc(-c2ccccc2NS(=O)(=O)c2ccccc2)n1	14.7	9.3*	-1.5	0.7	36.7*	21.6*
NC(=NCCc1c[nH]c2ccccc12)NS(=O)(=O)c1ccc2ccccc2c1	14.9	9.9*	3.9	0.3	18.2	9.4*
O=C(N/N=C/c1ccc[nH]1)c1cc(-c2ccc(Cl)cc2)nc2ccccc12	16.2	9.6*	-3.5	-5.7	21.6*	15.3*
CC(=O)c1cccc(NC(=O)C2CCCC2)c1	-1.1	9.5*	-4.7	0.4	-7.2	-2.5
Cc1ccc(COc2ccc(Br)cc2/C=N/O)cc1	16.6	8.8*	2.0	0.1	34.0*	16.7*
CC(C)n1cc(NC(=O)C2CC(c3cccc(Br)c3)=NO2)cn1 (stereo not given)	12.8	9.0*	10.7	0.6	-5.5	-2.8
CC(=O)c1ccc(NC(=O)COC(=O)CCN2C(=O)c3cccc([N+](=O)[O-])c3C2=O)cc1	-0.2	-0.6	/	1.1	/	/
COCCOc1ccc(C(F)(F)F)cc1NC(=O)CN1C(=O)NC2(CCCc3ccccc32)C1=O (stereo not given)	16.9	9.7*	7.8	-0.2	16.1	10.0*
Cc1ccc(S(=O)(=O)N2CCN(C(=O)COC(=O)c3ncc(Cl)c(Cl)c3Cl)CC2)c(C)c1	-10.9	9.0*	-0.4	0.7	8.4	8.9*
C=CCc1cccc(CNc2nc3ccccc3n2CCN2CCOCC2)c1O	14.0	11.9*	2.8	0.1	11.5	9.3*
C[C@@H](OC(=O)N1CCCCC1)[C@H]1O[C@]2(C)CCCC[C@H]1O2	9.2	9.4*	-0.9	-0.2	12.8	8.6
CCOC(=O)c1c(C)[nH]c(C(=O)OCc2ccccc2)c1C	12.8	8.8*	-3.9	-0.2	11.7	8.9*
CC(=O)NC(c1cccc(F)c1)c1nc(/C=C/c2ccccc2)cs1 (stereo not given)	9.0	11.3*	/	0.7	10.6	5.5
COc1cc(NC(=O)c2ccc(S(=O)(=O)N(C)c3ccccc3)cc2)cc(OC)c1	14.6	10.3*	6.5	0.1	29.8*	16.8*
O=S(=O)(NC1CCCCC1Oc1ccccc1)c1ccc(Cl)cc1 (stereo not given)	7.7	0.5	-1.2	0.0	/	/
SMILES	ADAM10 inh	ADAM17 inh	V-ATPase pHluor	KLK7 zymogen act	ADAM10 counter	ADAM17 confirm
COc1ccc2ccccc2c1C=Nn1c(-c2n[nH]c3c2CCC3)n[nH]c1=S	10.9	10.4*	/	-0.7	0.1	2.8
CCn1c2ccccc2c2cc(NC(=O)COC(=O)c3ccc(F)cc3Cl)ccc21	-1.5	-2.9	/	0.2	/	/
Cc1ccc(S(=O)(=O)N(CC(=O)Nc2cccc(N(C)S(C)(=O)=O)c2)c2ccc(Cl)c(Cl)c2)cc1	24.6*	13.0*	2.6	-0.2	39.4*	22.4*
CC(C)C[C@H]1COc2cc(Br)ccc2S(=O)(=O)N1Cc1ccc(F)cc1F	0.2	-1.4	/	0.0	/	/
Cc1ccc(S(=O)(=O)N2CCN(C(=O)CSc3ccc(Cl)cc3)CC2)cc1	11.1	0.6	1.3	-0.4	/	/
O=C(NCc1ccc(Cl)c(Cl)c1)c1cc(C2CCCCN2C(=O)C2CCCCC2)on1 (stereo not given)	17.1	10.2*	/	1.1	8.5	8.0
CCOC(=O)[C@@]12CN(C(=O)OC(C)(C)C)CC=C1N(Cc1ccc(OC)cc1)C(=O)[C@H]2CC(=O)NCc1cccc(C(F)(F)F)c1	12.7	4.8	/	0.5	/	/
N#CCCN(C(=O)COC(=O)c1cccc(S(=O)(=O)Nc2ccc([N+](=O)[O-])cc2)c1)c1ccccc1	14.0	9.2*	-2.4	0.3	5.6	8.2
COC(=O)[C@]12C[C@H](CC(=O)N3CCCCC3)C(=O)N(Cc3ccco3)C1=C[C@H](C1CCCC1)O[C@@H]2C	3.5	1.8	/	0.2	/	/
COc1ccc([N+](=O)[O-])cc1NC(=O)C(C)OC(=O)c1ccccc1C(=O)c1ccc(Cl)cc1 (stereo not given)	13.0	8.8*	4.3	0.2	46.1*	18.2*
Cc1ccc(Cn2c(=N)c(C(=O)NCC3CCCO3)cc3c(=O)n4cccc(C)c4nc32)cc1 (stereo not given)	i	i	-2.8	2.0	/	/
Oc1ccc(C[C@H]2CNC(=S)N2CC2CCCN2C[C@H](Cc2ccc(O)cc2)N2C[C@H](Cc3ccccc3)N(CC3CCCCCC3)C2=S)cc1 (stereo not given in full)	13.6	10.0*	-0.4	-0.1	43.0*	23.3*
COc1cccc(C(=O)c2c(-c3ccccc3)ncc3cc(OC)c(OC)cc23)c1	10.8	12.7*	-1.1	0.8	17.2	19.0*
COc1ccc2c(c1OC)C(=O)OC2CC(=O)c1ccc(O)c(O)c1 (stereo not given)	0.3	-1.1	-0.6	0.5	/	/
NC(=O)c1ccccc1NC(=O)CSC1=NCCS1	1.3	-3.0	-1.6	0.1	/	/
O=C(N[C@@H](Cc1cccnc1)C(=O)N1CCC[C@H]1C(=O)NCCc1ccccc1Cl)C1CC1	-21.3	-7.0	/	-0.3	/	/
